DENV2 CPE rescue: DENV2-induced cell death inhibition; AID 651640; CPE inhibition, % at 9.99 µM; 350,000 compounds, 1.7% hits; DENV2-infected cells, cytopathic effect rescue, plate reader; in the data active = CPE inhibition above about 20%, passing the limit was not always enough; tested in BHK-21 cells;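 also: 0% = median of neutral control wells and 100% = median of positive control wells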
rRNA inh HTS: inhibits bacterial ribosomal RNA function over humanized ribosomes | E. coli WT GFP vs humanized-ribosome RFP mutants, fluorescence, 24 h; active compounds read low; DMSO median 0, no signal -100 | GFP signal change (wild-type ribosome), % (test concentration not listed) | 350,000 compounds, 1.6% hits | AID 720706;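 active = significant combined selectivity score with lowered wild-type GFP, culture density cut under 30%, mutant RFP and density less affected; inactive = any of these conditions unmet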
CaV13 FRET inh: Disruptors of the CACNA1D IQ motif to Ca2+-dependent inactivation inhibitor domain association, primary screening, Förster resonance energy transfer in intact living …. HEK cells, CFP/YFP FRET ICDI-IQ, plate reader, 10 min; percent FRET-ratio fall versus neutral wells. 340,000 compounds, 0.098% hits. inhibition, % at 12.3 µM;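 active = mean replicate inhibition of at least 30% and at least 1% of replicates passing that level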;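 also: 0% = median of the neutral control wells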
PGC1a acetyl inh: modulators of PGC1a acetylation; inhibition, % at 15.6 µM; U2OS PGC1a acetylation, AlphaScreen anti-acetyl-lysine; with virally co-expressed GCN5 acetyltransferase; AID 651687; 350,000 compounds, 0.17% hits;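 active = every replicate shows inhibition of at least 40%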;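 also: 0% = neutral control wells and 100% = positive control wells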
INS-1E GSIS act: GLuc luminescence reporter in INS-1E cells, primary screen for activators of glucose-dependent secretion of insulin | INS-1E GLuc reporter insulin secretion, 2-3 h | activation, % at 16.6 µM | 370,000 compounds, 0.61% hits | AID 743287;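 active = lowest replicate activation of at least 40%, so every replicate reaches that level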;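 also: 0% = median of neutral control wells and 100% = median of IBMX positive control wells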
ERAP1 inh: ERAP1 (human) enzyme inhibition; AID 652197; recombinant ERAP1, Leu-AMC fluorescence, 60 min; Q9NZ08; inhibition, % at 10.7 µM; 340,000 compounds, 0.15% hits;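 active = mean replicate inhibition of at least 30%, or all replicates individually reaching that 30% level; inactive = mean below 30% and not every replicate reaching it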;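 also: 0% = neutral control wells and 100% = L-leucinethiol positive control wells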
Target sequence (Q9NZ08 whole entry, looked up): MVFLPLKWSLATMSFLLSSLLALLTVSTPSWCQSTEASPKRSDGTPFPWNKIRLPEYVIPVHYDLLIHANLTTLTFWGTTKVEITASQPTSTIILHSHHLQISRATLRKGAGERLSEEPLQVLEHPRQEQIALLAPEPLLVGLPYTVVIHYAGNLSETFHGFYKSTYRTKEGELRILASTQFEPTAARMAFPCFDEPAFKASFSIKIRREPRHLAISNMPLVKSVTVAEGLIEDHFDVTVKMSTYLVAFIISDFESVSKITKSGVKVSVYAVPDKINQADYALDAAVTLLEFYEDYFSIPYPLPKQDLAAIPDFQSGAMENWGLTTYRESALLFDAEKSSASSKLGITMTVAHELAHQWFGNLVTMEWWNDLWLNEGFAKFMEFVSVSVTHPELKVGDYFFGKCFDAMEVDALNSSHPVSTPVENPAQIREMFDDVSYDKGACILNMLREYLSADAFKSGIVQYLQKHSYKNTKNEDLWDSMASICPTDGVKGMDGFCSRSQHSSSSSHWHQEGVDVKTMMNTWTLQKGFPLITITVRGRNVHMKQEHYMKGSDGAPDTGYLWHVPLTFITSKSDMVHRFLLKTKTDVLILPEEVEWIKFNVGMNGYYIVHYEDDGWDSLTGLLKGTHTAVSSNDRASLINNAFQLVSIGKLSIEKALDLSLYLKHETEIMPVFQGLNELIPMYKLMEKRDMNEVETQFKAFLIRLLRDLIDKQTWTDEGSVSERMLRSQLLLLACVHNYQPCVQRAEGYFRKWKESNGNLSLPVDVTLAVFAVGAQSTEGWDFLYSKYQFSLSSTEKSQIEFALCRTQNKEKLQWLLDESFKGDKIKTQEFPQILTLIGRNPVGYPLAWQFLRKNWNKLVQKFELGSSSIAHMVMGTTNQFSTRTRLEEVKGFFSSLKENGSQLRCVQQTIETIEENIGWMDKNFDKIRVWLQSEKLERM
Numbers without * were called inactive; ? = inconclusive; / = no result given; + = active, no number; ! = repeats disagree. Most compounds without a hit are left out; they make up all but 3.2% or so of the library.

SMILES	DENV2 CPE rescue	rRNA inh HTS	CaV13 FRET inh	PGC1a acetyl inh	INS-1E GSIS act	ERAP1 inh
CC(Nc1ccc(Cl)c(Cl)c1)C(=O)NN (stereo not drawn)	-4	-26*	2	-3	0	6
COc1cccc(CNC(=O)C[C@H]2CC[C@H](NC(C)=O)[C@H](CO)O2)c1	?	2	/	-6	11	0
COc1ccc(N(C)S(=O)(=O)c2cccc(C(=O)Nc3ccc(N4CCOCC4)cc3)c2)cc1	9	-21*	-4	-12	-9	-1
C[C@@H]1CN([C@H](C)CO)C(=O)c2cc(Br)cnc2O[C@@H]1CN(C)C(=O)c1ccccc1	65*!	5	-5	10	18	0
O=C(C1CCC1)N1CC[C@H]2[C@H](CO)Nc3ccc(Br)cc3[C@H]21	9	1	/	-3	12	5
CC(=O)NCCNC(=O)CNC(=O)c1ccc(Cl)cc1	/	/	-13	/	47*	/
CC1(C)Cc2nc(-c3ccccc3)nc(SCC(=O)N3CCOCC3)c2CO1	18	-2	-3	11	-9	-1
Cn1c(SCC(=O)N2CCCC2=O)nc2ccccc2c1=O	-9	7	-11	2	/	-3
Cc1ccc(S(=O)(=O)N(C)C[C@@H]2OCCCC[C@H](C)Oc3ccc(NS(C)(=O)=O)cc3C(=O)N([C@H](C)CO)C[C@@H]2C)cc1	57*	-2	/	-8	-7	4
CS(=O)(=O)N1CCCCC1c1cc(C(=O)Nc2cccc(C#N)c2)no1 (stereo not drawn)	6	16	-5	-14	41*	-2
CC(=O)c1ccc(OC2(C)CCN(Cc3ccc(C)cc3)C2)cc1 (stereo not drawn)	-4	6	-5	6	0	-1
Nc1ccc(S(=O)(=O)Nc2nccs2)cc1N=Nc1ccccc1[N+](=O)[O-]	-2	-20*	-6	-1	6	2
O=C(O)CCCCCN1C(=O)/C(=C/c2cn(-c3ccccc3)nc2-c2cccs2)SC1=S	-5	10	-6	/	/	-2
COc1ccc(/C=N/NC(=O)CCn2c3ccccc3c3ccccc32)cc1OC	-1	3	-2	/	54*	11
C[C@H](CO)N1C[C@H](C)[C@@H](CN(C)S(=O)(=O)c2cccs2)Oc2ccc(NC(=O)CCCCCC(=O)Nc3ccccc3N)cc2C1=O	25*	-1	/	-3	7	1
COc1ccccc1CN1CC2(C1)[C@H](c1ccccc1)[C@H](CO)N2Cc1ccccc1	-11	-30	/	-27	10	-1
CS(=O)(=O)c1ccc(C(=O)OCC(=O)NC(=O)C2COc3ccccc3O2)cc1[N+](=O)[O-] (stereo not drawn)	-3	/	-2	4	106*	-1
C[C@@H]1CN([C@@H](C)CO)C(=O)Cc2cc(NC(=O)c3ccncc3)ccc2O[C@@H]1CN(C)Cc1ccc(C(F)(F)F)cc1	31*	-7	/	-19	-5	2
CCOc1ncccc1C(=O)NCc1ccc(C)cc1	/	3	-19	6	45*	-2
S=C(c1cn(Cc2ccccc2)c2ccccc12)N1CCOCC1	-5	-29*	-5	1	28	-2
C[C@H](CO)N1C[C@H](C)[C@@H](CN(C)CC2CC2)Oc2c(NC(=O)CCC(F)(F)F)cccc2C1=O	/	-1	/	/	0	/
COCCNC(=O)c1cc(-c2ccccc2)n(Cc2cc(C)no2)n1	22*	0	-4	8	3	-1
O=C(c1ccc2c(c1)OCO2)N1CC2(C1)[C@H](c1ccccc1)[C@H](CO)N2C(=O)C1CC1	38*	-1	/	2	1	1
C[C@@H]1CCCCO[C@@H](CN(C)C(=O)CCCN(C)C)[C@H](C)CN([C@H](C)CO)C(=O)c2cc(NC(=O)Cc3ccccc3)ccc2O1	-2	3	/	-21	-15	4
CCNC(=O)[C@@H]1[C@@H](CO)[C@@H]2Cn3c(ccc(-c4ccccc4)c3=O)[C@@H]2N1Cc1ccc2c(c1)OCO2	?	-6	/	/	-8	0
SMILES	DENV2 CPE rescue	rRNA inh HTS	CaV13 FRET inh	PGC1a acetyl inh	INS-1E GSIS act	ERAP1 inh
Cc1ccc(/C=N/N2CCN(Cc3ccc(C)cc3)CC2)cc1	3	16	-4	-1	2	-1
C[C@@H]1CN([C@@H](C)CO)C(=O)c2cc(NC(=O)c3ccncc3)ccc2O[C@@H]1CN(C)S(=O)(=O)c1ccc(F)cc1	0	-3	/	3	20	0
COc1ccc(CN(C)C[C@@H]2OCCCC[C@H](C)Oc3ccc(NS(=O)(=O)c4ccccc4)cc3C(=O)N([C@H](C)CO)C[C@H]2C)cc1	32*	7	/	-4	-11	-1
COc1ccc(NC(=O)N(C)C[C@H]2Oc3ccc(NC(=O)Cc4ccccc4)cc3CC(=O)N([C@@H](C)CO)C[C@H]2C)cc1	/	-1	/	4	12	/
O=C(CN1CCOCC1)N[C@@H]1CC[C@H](CCn2cc(C3CCCCC3)nn2)O[C@@H]1CO	1	1	/	5	17	2
CO[C@@H]1CN(C)C(=O)c2ccc(NC(=O)c3ccc4c(c3)OCO4)cc2OC[C@@H](C)N(CCC(F)(F)F)C[C@H]1C	1	-4	/	-14	-16	0
CCC(=O)N1[C@@H]2c3ccc(/C=C/c4ccccc4)c(=O)n3C[C@H]1[C@H](CO)[C@H]2C(=O)N(C)C	0	0	/	/	18	38*
Cc1cc(C(=O)CN2C(=O)NC(C)(c3ccc(F)c(F)c3)C2=O)c(C)n1C1CC1 (stereo not drawn)	/	/	-12	-2	-26	2
CS(=O)(=O)N1CCCCC1c1cc(C(=O)Nc2ccccc2)no1 (stereo not drawn)	1	1	-5	1	-2	-1
CC(=O)N1CCCCN2[C@H](C1)[C@@H](c1ccc(C#Cc3ccccc3F)cc1)[C@@H]2CO	3	-56	/	-11	-20	1
COc1cccc(-n2nnnc2SCC(=O)NCc2ccc3c(c2)OCO3)c1	-5	-21*	-10	9	4	1
Cc1ccc(CNCC2CCCO2)o1 (stereo not drawn)	/	/	-5	/	/	/
C[C@H](CO)N1C[C@H](C)[C@H](CN(C)C(=O)Cc2ccccc2)Oc2cc(-c3cncnc3)ccc2S1(=O)=O	-4	1	/	-4	-3	2
C[C@@H]1CN([C@@H](C)CO)C(=O)Cc2cc(NC(=O)C3CCCCC3)ccc2O[C@@H]1CN(C)S(=O)(=O)c1ccc(F)cc1	14	-3	/	-10	-20	2
CC(=O)c1sc(N/N=C2\CC3CC2C(C)C3(C)C)nc1C (stereo not drawn)	-5	-31*	-5	-10	1	2
CCCCCC(=O)N1C[C@@H](n2cc(COC(=O)c3ccccc3)nn2)[C@H](O)C[C@@H]1c1ccc(Cl)cc1	9	-19	-7	4	-1	5
COc1cc2c(cc1OC)CN(C(=O)CCOc1ccccc1C)CC2	44*	-16	-3	-22	26	0
COc1ccccc1Cc1c(-c2ccc(F)cc2)nc2c(C)cc(Br)cn12	6	-32*	-7	-4	-13	/
